Compound activity (PubChem)
Gli-Sufu block: Gli-Sufu pathway antagonism; Sufu-KO-LIGHT fibroblasts, Gli luciferase reporter luminescence; inhibition, % at 5 µM; actives 0.74% (n = 340,000); AID 588413;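 active = inhibition above about 55%, limit read from the data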;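 note: 0% = DMSO-treated cells and 100% = wells with medium but no cells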
697 NFkB inh: lowers PMA/ionomycin-induced NF-kB signal in 697 B cells; inhibition, % at 4 µM; 697 B-cell NF-kB luciferase reporter, 16 h; actives 0.33% (n = 330,000); in the data active = inhibition above about 35%
Mdm2 MdmX PPI: disrupts the human Mdm2-MdmX interaction; O15151+Q00987; SaOS-2 split-luciferase Mdm2/MdmX complementation, luminescence; inhibition, % at 8 µM; actives 3% (n = 330,000); AID 485346;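 active = inhibition of at least 50% at 8 µM in the primary screen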
Target sequence (O15151 whole entry, looked up): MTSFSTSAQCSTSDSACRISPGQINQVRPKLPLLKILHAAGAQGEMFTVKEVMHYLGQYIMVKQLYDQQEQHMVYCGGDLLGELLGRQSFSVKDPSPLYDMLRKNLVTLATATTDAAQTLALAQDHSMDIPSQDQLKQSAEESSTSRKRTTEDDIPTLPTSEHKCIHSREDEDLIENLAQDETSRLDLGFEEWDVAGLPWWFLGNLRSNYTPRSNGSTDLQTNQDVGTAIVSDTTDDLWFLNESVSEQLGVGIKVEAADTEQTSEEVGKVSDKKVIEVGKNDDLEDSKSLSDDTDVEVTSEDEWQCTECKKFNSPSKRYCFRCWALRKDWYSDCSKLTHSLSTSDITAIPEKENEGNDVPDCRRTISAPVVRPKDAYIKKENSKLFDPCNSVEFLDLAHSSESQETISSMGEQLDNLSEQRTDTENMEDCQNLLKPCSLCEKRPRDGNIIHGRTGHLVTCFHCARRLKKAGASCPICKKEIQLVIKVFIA
Target sequence (Q00987 whole entry, looked up): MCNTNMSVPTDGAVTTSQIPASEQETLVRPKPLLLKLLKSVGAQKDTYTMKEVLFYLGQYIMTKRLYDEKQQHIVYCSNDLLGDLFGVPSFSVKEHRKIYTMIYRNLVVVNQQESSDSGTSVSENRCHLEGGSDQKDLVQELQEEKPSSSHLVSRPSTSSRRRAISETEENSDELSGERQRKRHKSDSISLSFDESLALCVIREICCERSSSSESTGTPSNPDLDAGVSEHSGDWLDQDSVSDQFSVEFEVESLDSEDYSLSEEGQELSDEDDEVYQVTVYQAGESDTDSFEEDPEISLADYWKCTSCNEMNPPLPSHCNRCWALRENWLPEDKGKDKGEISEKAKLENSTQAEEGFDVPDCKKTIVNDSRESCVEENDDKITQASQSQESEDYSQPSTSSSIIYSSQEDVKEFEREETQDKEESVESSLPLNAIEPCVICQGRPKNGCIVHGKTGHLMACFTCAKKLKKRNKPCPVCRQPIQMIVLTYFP
Jurkat NFkB inh: inhibitors of the PMA/ionomycin-induced NF-kB reporter in Jurkat cells; PMA/ionomycin-induced NF-kB luciferase reporter, luminescence; inhibition, % at 4 µM; actives 0.53% (n = 330,000); in the data active = inhibition above about 50%
KLF5 inh: kruppel-like factor 5 inhibition; DLD-1 KLF5 promoter-luciferase reporter, luminescence; inhibition, % at 5 µM; actives 0.23% (n = 290,000); AID 1700;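 active = inhibition above a per-plate limit of that plate's mean compound inhibition plus 3 SD, cut at about 60% in these data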;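 note: 0% = DMSO wells and 100% = LY294002 at 200 µM; higher means less KLF5 promoter-driven luciferase light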
aSyn UTR inh: MLPCN primary screen, SNCA 5' untranslated region; alpha-synuclein 5'UTR reporter, inhibitor activity; inhibition, % (tested at 7.5 µM); actives 0.82% (n = 300,000); in the data active = inhibition above about 60%;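 note: H4 neuroglioblastoma cells stably carrying SNCA 5'UTR luciferase fusion; 0% = DMSO wells and 100% = positive control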
Mdm2-MdmX conf: human Mdm2/MdmX binding inhibition, confirmed. shares compounds with Mdm2 MdmX PPI. luminescent assay. inhibition, % at 8 µM. actives 55% (n = 10,000). AID 489028; in the data active = inhibition above about 40%
FLuc counter: counter-screen for Mdm2/MdmX inhibitors: full-length luciferase | actives 77% (n = 6,200) | SaOS-2 full-length luciferase counterscreen, luminescence | inhibition, % at 8 µM | shares compounds with Mdm2 MdmX PPI;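 active = mean inhibition at 8 µM reaching about 37%, which flags the compound as non-specific, limit read from the data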;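 note: p53-null SaOS-2 cells with luciferase driven by a doxycycline-inducible promoter; compound on cells about two nights before reading with doxycycline added after day one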
* = called active by the depositor; ? = inconclusive; . = no result shown. Rows were chosen to be rich in hits. Some 4.1% of all compounds tested hit in one or more screens of this group.

SMILES | Gli-Sufu block | 697 NFkB inh | Mdm2 MdmX PPI | Jurkat NFkB inh | KLF5 inh | aSyn UTR inh | Mdm2-MdmX conf | FLuc counter
Nc1ncc(Br)cc1S(=O)(=O)Nc1cc(C(F)(F)F)cc(C(F)(F)F)c1 | 16.2 | -28.3 | 79.0* | 5.4 | -15.9 | -27.5 | 37.5 | 55.8*
COc1ccc(C(=O)N2CCN(Cc3ccccc3)CC2)cc1[N+](=O)[O-] | 12.7 | 5.6 | 5.1 | 12.0 | -58.4 | 12.5 | . | .
NC(=O)C1(Nc2ccc(-c3ccc(Br)cc3)cc2)CCCC1 | -40.5 | . | . | . | . | . | . | .
O=C(c1ccc(S(=O)(=O)Cc2ccccc2Cl)c([N+](=O)[O-])c1)N1CCN(c2ccccn2)CC1 | 14.6 | 23.2 | 75.1* | 4.0 | -41.9 | -47.2 | 64.0* | 38.6*
CCOc1ccc(C(=O)Nc2sc3c(c2C(=O)OC)CC(C)(C)NC3(C)C)cc1 | 13.0 | -15.1 | 77.8* | 17.5 | -17.8 | -7.9 | 47.9* | 60.4*
Cc1nc2ccc(NC(=O)c3nn(CC(C)C)c(=O)c4ccccc34)cc2s1 | -1.1 | -93.0 | 77.3* | 16.0 | 19.6 | 52.9 | 86.0* | 51.3*
Oc1ccc(CN2CCCCC2)c2cccnc12 | 13.6 | -19.5 | 49.9 | 20.3 | 14.5 | ? | . | .
Cc1ccc(-c2noc(CNS(=O)(=O)c3ccccc3)n2)cc1 | -3.8 | -57.8 | -21.6 | 0.6 | -29.8 | -57.7 | . | .
CC(C)C[C@H](NC(=O)c1nc[nH]c1C(=O)NC(c1ccccc1)c1ccccc1)C(=O)OCc1ccccc1 | -7.3 | 13.8 | 51.3* | 24.2 | -27.7 | 30.2 | 11.2 | .
CC(Sc1nc2ccccc2c(=O)n1CC1CCCO1)C(=O)N(C)Cc1ccccc1 (centres undefined) | 7.8 | -18.6 | 10.4 | -2.1 | . | 15.0 | . | .
Cn1nnnc1Sc1ncnc2scc(-c3cccc4c3sc3ccccc34)c12 | 31.4 | -114.0 | 100.5* | -13.9 | . | . | 67.1* | 48.4*
Cc1cccc([C@@H]2[C@@H]3C(=O)N(Cc4ccccc4)C(=O)[C@@H]3[C@]3(Cc4ccc(Cl)cc4)C(=O)N(c4ccc(Br)cc4)C(=O)N23)c1 | -2.2 | 9.5 | 90.4* | -0.1 | -4.9 | 2.8 | 99.5* | 49.4*
Cc1ccc(C)c2[nH]c(=O)c(CN(CCN3CCCC3)C(=O)Nc3cccc(Cl)c3)cc12 | -3.6 | 6.0 | 55.4* | 28.8 | 16.3 | 5.5 | 36.0 | 38.1*
Cc1ccc(CSc2nnc(-c3ccncc3)n2CC2CCCO2)cc1 (centres undefined) | -3.4 | -12.0 | -25.7 | 8.0 | -19.9 | 8.1 | . | .
CCOc1ccccc1-c1nc(-c2ccc(NC(=O)Cc3ccc(OC)cc3)cc2)no1 | -85.6 | -24.8 | 57.2* | -8.0 | -24.2 | -61.2 | 37.0 | .
CCOc1cc(CNC2CCCC2)cc(Cl)c1OCc1ccccc1 | 3.3 | -6.4 | 51.9* | -4.8 | -0.6 | -13.8 | 26.1 | .
O=C(N/N=C/c1cccc([N+](=O)[O-])c1)c1cc(-c2ccc3c(c2)OCO3)n[nH]1 | 33.8 | -7.2 | 52.4* | -5.3 | -15.6 | -14.7 | 31.6 | .
Cc1nc2nc(-c3ccc(F)cc3)cn2nc1C | -64.8 | -90.5 | -90.8 | -61.3 | -189.6 | -8.8 | . | .
Cc1ccc2cc3cc(C(=O)NCc4ccc5c(c4)OCO5)oc3nc2c1 | -13.7 | -4.2 | 68.4* | 5.4 | -20.9 | -41.0 | 28.5 | .
FC(F)(F)c1nnc2c(Sc3ccccc3)nc3ccccc3n12 | -4.9 | -57.6 | 68.0* | 15.8 | -16.8 | -102.7 | 23.1 | .
OCCNCc1c(OCc2ccc(Cl)cc2)ccc2ccccc12 | 1.5 | 8.7 | 53.0* | 26.8 | 3.0 | 24.1 | 41.2* | 70.0*
Cc1cc(NC(=O)CS(=O)(=O)c2ccc(Cl)cc2)no1 | -47.1 | 13.4 | -11.6 | 19.6 | -9.0 | 14.6 | . | .
Clc1ccc(-[n+]2c(-c3cccc(Br)c3)[nH]c3nc4ccccc4nc32)cc1 | 22.5 | -11.2 | 60.8* | 11.5 | -22.4 | -3.6 | 15.3 | .
CN(Cc1cnn(Cc2ccccc2)c1)C(=O)CN=C1NS(=O)(=O)c2ccccc21 | -3.4 | 22.3 | 8.3 | 6.9 | . | . | . | .
S=C(NCc1ccco1)Nc1ccc(Cl)cn1 | -5.0 | -27.4 | 0.0 | 4.1 | 1.5 | 15.7 | . | .
CCC(C)[C@@H]1NC(=O)N(CCCN2CCCC2=O)C1=O (some centres undefined) | 6.7 | 8.5 | 4.5 | 10.2 | -19.3 | -18.3 | . | .
O=[N+]([O-])c1ccc(NCCCNS(=O)(=O)c2ccccc2)c(Cl)c1 | 7.6 | -9.4 | 7.9 | -9.5 | 0.3 | 23.8 | . | .
